Inconclusive results are not listed. Unmarked numbers belong to inactive results. The source made the active and inactive calls. Calls come from the whole dose curve; as a rule, active = well fitted inhibition curve with a large enough effect; inconclusive = small, poorly fitted or top-dose-only effect; inactive = flat fitted curve, though single readings scatter.
What follows are compounds tested against Calcium and integrin-binding protein 1 (Homo sapiens) (UniProt Q99828) (assay: Primary qHTS for Identification of Calcium Integrin Binding Protein 1 (CIB1) Competitor (AID 1508620;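 note: GST tagged CIB1 binding a fluorescein labelled alphaIIb integrin peptide tracer; top concentration of the series differs between compounds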)). Settings: CIB1-GST / FITC-alphaIIb peptide fluorescence polarization; series mostly up to 114 µM; activity change, negative = inhibition: at the top concentration.
Calcium and integrin-binding protein 1 (Homo sapiens), sequence (Q99828 whole entry, looked up): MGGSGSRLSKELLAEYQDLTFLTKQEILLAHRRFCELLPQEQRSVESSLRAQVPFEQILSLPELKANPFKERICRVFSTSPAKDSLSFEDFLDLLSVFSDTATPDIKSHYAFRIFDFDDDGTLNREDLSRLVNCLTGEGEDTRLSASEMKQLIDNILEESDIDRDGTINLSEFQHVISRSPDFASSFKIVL
Summary of the method: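 Fluorescence polarization competition: CIB1-GST (1 uM final) preincubated with compound 15 min at room temperature, then FITC-labeled alphaIIb peptide (100 nM final) added for another 15 min. Polarization read at Ex 480/Em 540.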
% is set by controls: 0 for no effect and ±100 for the full control effect.

SMILES	activity change, negative = inhibition	Potency
COc1cccc(-c2nnc3n2N=C(c2ccc(OC)cc2OC)CS3)c1	-1.16%	
CCOC(=O)c1[nH]c2c(c1C)C(=O)CC(c1ccco1)C2 (stereo not given)		inactive
CCOC(=O)C1CCN(c2ccc(NCc3ccc(-c4ccc(C#N)cc4)o3)cc2)CC1	-6.55%	
Fc1cc(F)cc(Nc2nc(NC3CCCC3)nc(C3CO3)n2)c1 (stereo not given)	-3.61%	
Cc1csc(CNc2ncnc3ccc(-c4ccoc4)cc23)c1	-7.36%	
CN(C)c1ccc(C(=O)OCC#CCSc2nnc(-c3cccc4ccccc34)o2)cc1	-1.89%	
Nc1c(-c2ccccc2)cc[nH]c1=O	-8.82%	
Cc1ccccc1NS(=O)(=O)c1ccc2c(c1)CCC(=O)N2	-2.17%	
O=C(Nc1cccc(-c2nn3c(=O)cc(N4CCNCC4)nc3s2)c1)c1ccncc1	4.17%	
Cn1ncc2ccc(-c3ccc4ncnc(NCc5cccs5)c4c3)cc21	24%	
CC(=O)Nc1sc2c(c1-c1cc3ccccc3o1)CCNC2	19%	
Cc1ccc(C)c(OC2=NS(=O)(=O)c3ccccc32)c1	-4.55%	
Cc1cccc(-c2csc(N3CCC(C(N)=O)CC3)n2)c1	0.0648%	
O=[S+]([O-])(Nc1ccccc1)c1ccc(NCc2cccc(Cl)c2F)cc1	8.19%	
O=C(Nc1cccc2c1cnn2-c1ccc(F)cc1)c1ccccn1	4.34%	
Cc1cccc(C)c1-n1c(SCC(=O)Nc2ccc(F)cc2)nnc1-c1cccc([S+](=O)([O-])N2CCCC2)c1	-0.159%	
Cc1cnc(-c2ccccc2C(C)C)nc1NCc1ccc(-c2cccc(S(N)(=O)=O)c2)cc1	6.54%	
O=C(CCc1ccccc1)Nc1ncnc2c1C(c1ccccc1)c1c(ccc3ccccc13)O2 (stereo not given)	0.23%	
O=C(O)c1cccnc1SC1=NS(=O)(=O)c2ccccc21	-2.75%	
CCOc1ccc(COc2ccc(-c3nc4ccccc4[nH]3)cc2)cc1	-5.15%	

SMILES	activity change, negative = inhibition	Potency
c1csc(CNc2ncnc3ccc(-c4ccc5c(c4)OCCO5)cc23)c1	-1.59%	
O=C(O)c1c(-c2ccccc2)no[n+]1[O-]	3.65%	
Cc1nc(-c2ccccc2C(C)C)nc(NCc2ccc(-c3cccnc3)cc2)c1C	4.31%	
FC(F)(F)c1ccccc1-c1nc(NCc2ccc(-c3ccc4c(c3)OCCO4)cc2)c2ccccc2n1	7.58%	
O=Cc1ccc(-c2ccc3ncnc(NCc4cccs4)c3c2)o1	4.7%	
O=C(NCCCc1ccccc1)C1CCN(c2nc(-c3ccc(Br)cc3)cs2)CC1	4.01%	
N#CN1CCC(NS(=O)(=O)c2cccc(C(F)(F)F)c2)CC1	-1.66%	
O=C1CCCC2=C1C(c1[nH]ncc1Cl)N=C(Nc1cccnc1)N2 (stereo not given)	-1.39%	
O=C(O)c1ccc(-c2ccc3ncnc(NCC4CCCO4)c3c2)o1 (stereo not given)	-1.99%	
COc1cc(F)c(S(=O)(=O)N2CCCN(S(=O)(=O)c3ccc(NC(C)=O)cc3)CC2)c(F)c1	2.13%	
CC(C)(C)c1ccc(-n2cnc3cc(C(=O)N4CCCCC4)ccc32)cc1	0.337%	
Cc1ccc(NC(=O)CN2C(=O)N/C(=C\c3ccco3)C2=O)cc1	-21.6%	
Cc1ccc(-n2c(=O)ccc(=O)n2CC(=O)NCCc2ccccc2)cc1	5.84%	
O=C(Cc1ccccc1)Nc1nnc(-c2ccncc2)s1	2.43%	
Cc1csc(CNc2ncnc3ccc(-c4ccc(C(=O)O)o4)cc23)n1	-17.5%	
CCCN(Cc1cccs1)c1ncnc2ccc(-c3ccc4c(c3)OCO4)cc12	9.67%	
Cc1ccc(-c2nn3c(-c4ccccc4)nnc3s2)cc1NC(=O)c1ccc(-c2cccc(Cl)c2)o1	26.5%	
COc1ccc(C(=O)N(Cc2ccccc2)Cc2ccccc2)cc1COc1ccc(NC(C)=O)cc1	1.79%	
O=C(Nc1ccc2ccccc2c1)Nc1nnc(Br)s1	8.09%	
CCOC(=O)c1ccc2c(c1)c(C(C)=O)c(C)n2-c1ccc(OC)cc1	-1.8%	

Source: PubChem BioAssay (NCATS)
